These results are taken from PubChem BioAssay (NCI).

Each structure is given as a SMILES string. Compounds without any hit were thinned out: in the full panel of roughly 83,000, 20% have a hit.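 48-hour exposure, single concentration, 96-well plates; percent growth endpoint where 0 means no net growth. Active: below 10.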 A number with no mark means an inactive call. The source made the active and inactive calls.

What all share (assay): NCI-60 one-dose screen, 48 h (100 = growth as untreated, 0 = no growth, -100 = all killed)
Details in all cases: 10 µM unless noted

Test [1] relates to SR leukemia.
For test [2], the system named is RPMI-8226 leukemia.
The test system of test [3] is OVCAR-8 ovarian.
In test [4] the test system is OVCAR-5 ovarian.
The subject of test [5] is OVCAR-4 ovarian.
Test [6] concerns SK-OV-3 ovarian.
Test [7] deals with IGROV1 ovarian.
The test system of test [8] is OVCAR-3 ovarian.
For test [9], the system named is HS 578T breast.
Test [10] has as its system NCI/ADR-RES ovarian.
The subject of test [11] is T-47D breast.
Test [12] concerns BT-549 breast.
Test [13] has as its system MDA-MB-435 melanoma.
The test system of test [14] is SW-620 colon.
Test [15] has as its system MCF7 breast.
Test [16] deals with HCT-116 colon.
The test system of test [17] is HCC-2998 colon.
Test [18] deals with KM12 colon.

With `C=C1CC[C@@H]2[C@]3(C)COC(c4ccccc4)O[C@@H]3CC[C@@]2(C)[C@@H]1C/C=C1/C(=O)OC[C@H]1O` (some centres not stated), the growth in [1] was 36.9%; in test [2] it was 28.2%; in test [3] it was 56.6%; in [4] it was 105%; in test [5], 83.4%; in test [6], 119%. For the same compound, the growth in [7] was 89.3%; in test [8], 63.8%; in [9], 101%; in test [10], 57%; in test [11] it was 70.6%; in test [12] it was 63.8%. Further, the growth in test [13] was 81.4%; in test [14], 49.7%; in test [15], 46.1%; in test [16] it was 38.4%; in test [17] it was 108%; in [18] it was 86.1%.

Regarding `CC(=O)c1ccc(Nc2nc(SCC(C)C)nc(-c3ccccc3)c2C#N)cc1`, the growth in [1] was 110%; in [2], 111%; in test [3], 70%; in [4] it was 109%; in test [5], 103%; in test [6], 79.7%. Also, the growth in [7] is 88.6%; in [8], 122%; in [9] it was 44.6%; in test [10], 89.1%; in [11] it was 94.5%; in test [12], 92%. The growth in [13] was 106%; in test [14], 117%; in [15], 100%; in test [16], 83.7%; in test [17], 105%; in test [18], 112%.

As for `C=CCN(C)S(=O)(=O)/N=C1\NC(=O)NC1=C(Cl)Cl`, the growth is -18.7% (active) in [1]; 5.23% (active) in test [2]; 61.2% in test [3]; -37.5% (active) in [4]; 89.1% in [5]; 104% in [6]. Moreover, the growth in [7] was -37.4% (active); in test [8], -84.3% (active); in test [9], 80.5%; in test [10], 72.5%; in test [11], 55.1%; in test [12] it was 89.1%. Besides, the growth in test [13] is 34.4%; in test [14], -61.9% (active); in test [15] it was 11.9%; in [16] it was 1.54% (active); in test [17], 40.1%; in [18], 7.25% (active).

Turning to `CN(C)CCNC(=O)c1ccc(-c2nc3ccc4[nH]ncc4c3c3c2CCC3)cc1`, the growth in test [1] was -1.05% (active); in [2], -15.7% (active); in [3] it was 9.58% (active); in test [4], 21.4%; in test [5], 10.2%; in test [6] it was 0.409% (active). In addition, the growth is 1.06% (active) in test [7]; 2.15% (active) in [8]; -25% (active) in test [9]; 81.3% in test [10]; 32.8% in test [11]; -19.5% (active) in test [12]. Moreover, the growth in [13] is 22.2%; in [14], 3.38% (active); in test [15] it was 1.36% (active); in [16], 2.43% (active); in test [17], 2.85% (active); in test [18], 4.08% (active).

For `CCCC(=O)NC(c1cccnc1)c1cc(C(C)(C)C)c2cccnc2c1O` (configuration not stated), the growth was 11.5% in test [1]; 24.5% in [2]; 17.3% in [3]; 40.8% in test [4]; 31.1% in test [5]; 7.42% (active) in test [6]. For the same compound, the growth in [7] was 6.31% (active); in test [8], 12.4%; in test [9] it was 46.6%; in [10] it was 21.2%; in [11], 24.1%; in test [12], 24.8%. Moreover, the growth was 30.2% in [13]; 34.2% in test [14]; 10.9% in test [15]; 21.7% in test [16]; 51.4% in [17]; 18.8% in [18].

Regarding `O=C(NNc1nc2cc(F)ccc2n2c(CN3CCCC3)ccc12)c1cnccn1`, the growth in test [1] is 4.32% (active); in test [2], 20.6%; in [3], 13.9%; in test [4] it was 33.5%; in [5], 14.1%; in test [6], 16.8%. In addition, the growth in test [7] is 13.8%; in test [8], 4.58% (active); in [9] it was 68.1%; in test [10] it was 0.656% (active); in test [11], 15.4%; in test [12] it was 24.1%. Moreover, the growth in test [13] was 34.4%; in test [14], 22.3%; in test [15], 4.57% (active); in [16], 11.1%; in test [17] it was 35.7%; in test [18], 20.3%.

For the compound `COc1ccc(NC2=C(Cl)C(=O)c3nc(C)ccc3C2=O)cc1OC`, the growth was 0.922% (active) in [1]; 47.3% in [2]; 92.6% in [3]; 105% in [4]; 71.4% in test [5]; 91.8% in test [6]. For the same compound, the growth in test [7] was 19.6%; in test [8] it was 13.2%; in test [9] it was 119%; in test [10] it was 94.7%; in test [11], 14.9%; in [12], 126%. The growth in test [13] was -67.2% (active); in [14], 72.2%; in test [15], 59%; in test [16], 55.8%; in [17] it was 104%; in [18], 98.2%.

As to `CNC(=O)c1c(NC(=O)c2ccccc2C(F)(F)F)sc2c1CCC(=O)C2`, the growth in [1] is 29%; in [2] it was -0.77% (active); in [3], 24.6%; in test [4] it was 23.2%; in test [5], 16.2%; in test [6] it was 95.7%. For the same compound, the growth is 36.6% in [7]; 11.2% in test [8]; 40% in [9]; 28.1% in [10]; 9.8% (active) in [11]; 27.2% in test [12]. Moreover, the growth is 37.5% in [13]; 21% in test [14]; 13.9% in [15]; 8.16% (active) in test [16]; 62% in test [17]; 18.5% in test [18].

Take `CC(Nc1c(C#N)cnc2ccc(-c3cnc(N)nc3)cc12)c1ccccc1` (configuration not stated): the growth in [1] is 14%; in [2], -11% (active); in test [3] it was 21.3%; in [4], 23.5%; in test [5], 16.5%; in test [6], -0.597% (active). Also, the growth in test [7] is -16% (active); in [8], 15.3%; in test [9], -22.5% (active); in test [10], 19.3%; in [11] it was 9.18% (active); in test [12], 4.06% (active). For the same compound, the growth was 15.5% in test [13]; 18.2% in test [14]; 8.42% (active) in [15]; 10.7% in [16]; 8.61% (active) in [17]; 10.8% in [18].
